VP16 counter: counter-screen for ROR gamma inhibitors: Gal4-VP16 reporter. Drosophila S2 Gal4-VP16 UAS-luciferase, luminescence, 20 h. Potency, µM (series often up to 53.6 µM), without a hit: at the highest dose activity, negative = inhibition, usual class: inhibitors. 310,000 tested, 3.5% active. AID 2546;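 further: Gal4-VP16 expression switched on by copper sulfate through the metallothionein promoter; potency means the concentration at half of the fitted maximal effect; nearly all actives have a fitted effect of over 50% in size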
CtBP-E1A inh: blocks the CtBP interaction with E1A; AlphaScreen GST-E1A/His-CtBP binding, 1536-well; hits give low values; activity change, % (no concentration beside the values); 340,000 tested, 0.49% active; in the data active means activity change below about -65%; inconclusive means mostly about -30% to -63%
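GST-E1A and His-tagged CtBP (125 nM each as 5X stock) were preincubated with pin-transferred compound for 2 h at 37 °C in the dark, then glutathione donor and nickel acceptor beads were added for 1 h before AlphaScreen reading.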
Six1-Eya2 blk: inhibitors of human Six1/Eya2 interaction; Q15475+O00167; AlphaScreen GST-Six1/His-Eya2 binding, biochemical; hits give low values; activity change, % (test concentration not listed); 360,000 tested, 0.56% active; in the data active means activity change below about -65%; inconclusive means mostly about -30% to -63%
Target sequence (O00167 whole entry, looked up): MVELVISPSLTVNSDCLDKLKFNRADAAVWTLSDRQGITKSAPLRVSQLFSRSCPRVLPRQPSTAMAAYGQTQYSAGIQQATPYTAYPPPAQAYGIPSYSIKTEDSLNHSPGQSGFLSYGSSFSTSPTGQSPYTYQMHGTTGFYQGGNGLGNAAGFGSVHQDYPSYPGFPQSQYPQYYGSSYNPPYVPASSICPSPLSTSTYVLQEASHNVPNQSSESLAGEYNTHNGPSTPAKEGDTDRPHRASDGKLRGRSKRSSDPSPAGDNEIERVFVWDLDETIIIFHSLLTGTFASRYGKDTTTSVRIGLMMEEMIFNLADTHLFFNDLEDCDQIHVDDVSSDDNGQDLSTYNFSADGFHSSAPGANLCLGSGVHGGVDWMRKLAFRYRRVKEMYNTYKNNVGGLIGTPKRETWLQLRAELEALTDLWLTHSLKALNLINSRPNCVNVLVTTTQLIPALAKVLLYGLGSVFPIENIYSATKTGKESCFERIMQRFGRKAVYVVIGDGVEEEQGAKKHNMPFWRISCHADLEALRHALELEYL
Target sequence (Q15475 whole entry, looked up): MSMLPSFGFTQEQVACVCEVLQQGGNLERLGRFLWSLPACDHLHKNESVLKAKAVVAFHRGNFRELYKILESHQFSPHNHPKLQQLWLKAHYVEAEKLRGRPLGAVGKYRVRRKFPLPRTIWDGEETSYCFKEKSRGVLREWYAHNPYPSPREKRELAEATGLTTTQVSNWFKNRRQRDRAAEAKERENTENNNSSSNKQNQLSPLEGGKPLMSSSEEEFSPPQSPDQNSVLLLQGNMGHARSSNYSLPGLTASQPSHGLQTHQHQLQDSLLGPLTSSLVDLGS
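AlphaScreen with GST-Six1 and His-Eya2 (5X mix: 250 nM and 500 nM), glutathione donor and nickel acceptor beads; buffer 50 mM Tris pH 8.0, 300 mM NaCl, 1 mM TCEP; 1 h at 37 C in the dark.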
RORgamma inh: ROR gamma (mouse) transcription inhibition | Drosophila S2 Gal4-RORgamma UAS-luciferase reporter, 20 h | P51450 | Potency, µM (series often up to 53.6 µM), for inactives: at the top dose activity change, negative = inhibition, most hits filed as inhibitors | 310,000 tested, 5.4% active; further: potency means the concentration at half of the fitted maximal effect; nearly all actives have a fitted effect of over 60% in size
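A Gal4/UAS one-hybrid system in insect cells: metallothionein-promoter Gal4–ROR gamma fusion plus Photinus luciferase reporter. Copper sulfate 700 uM final, 20 hr ambient incubation, luminescent detection after 10 min with reagent.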
PKM2 activator: PKM2 (human) enzyme activation | purified PKM2, Kinase-Glo ATP luminescence, activation; response scale: 0% is enzyme alone, no compound | Potency, µM (titrated, usually from 57.5 µM), for the others: top-dose activation, hits mostly activators | 260,000 tested, 0.34% active | AID 1631; further: potency means the concentration at half of the fitted maximal effect; nearly all actives have a fitted effect of over 55% in size
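Purified hPK-M2 (>95% pure) converted ADP (0.1 mM final) to ATP with 0.5 mM PEP in 50 mM imidazole pH7.2, KCl, MgCl2, Tween 20, BSA; 1 h at room temperature. ATP detected by Kinase-Glo luminescence.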
The depositor's hits bear a star; ? = inconclusive; · = not tested or not shown; [ ] = remark or other dose. Compounds with a hit are over-represented: about 5.6% of the library has one in this group of screens. Unless noted, the call rests on the fitted dose curve; in most records, active means well fitted curve in the direction sought with a large enough effect; inconclusive means small, poorly fitted or top-dose-only effect, or another doubt; inactive means no such curve, though single readings can be large; an effect the other way counts as inactive or inconclusive. On the % scale 0 is the no-effect control and ±100 the full control effect.

SMILES	VP16 counter	CtBP-E1A inh	Six1-Eya2 blk	RORgamma inh	PKM2 activator
CCOC(=O)C1=CN(C(C)C)CCC1=O	·	-8	-1	·	·
CCN(CC(=O)NCc1cccs1)C(=O)c1ccc(-c2ccccc2F)o1	·	-1	-2	·	·
Cc1nn(C)c(C(=O)NNC(=S)NCC(C)C)c1Cl	-19%	3	4	3.2µM*	1%
Cn1c(SCC(=O)Nc2ccc3[nH]c(=O)[nH]c3c2)nnc1-c1ccc(F)cc1	-4%	-12	-1	0%	3%
CNC1=C(N(C(C)=O)c2ccc(Br)cc2)C(=O)c2ccccc2C1=O	13µM*	0	13	5.6µM*	-3%
O=C(Cn1cc(COc2ccc(Cl)c(Cl)c2)nn1)NS(=O)(=O)c1ccccc1C(F)(F)F	·	-5	2	·	·
Cc1cccnc1NC(=S)NC(=O)/C=C/c1ccccc1	6.3µM*	-2	?	4.5µM*	2%
COc1ccccc1Cn1c(=S)[nH]c2cc(C(=O)NC(C)C)ccc2c1=O	-10%	0	6	0%	·
COc1ccc(C(=O)NC(=S)Nc2ccccc2N2CCOCC2)cc1[N+](=O)[O-]	10µM*	-20	-19	6.3µM*	0%
O=C(/C=C/c1ccc(S(=O)(=O)N2CCOCC2)cc1)NC(CO)C(O)c1ccc([N+](=O)[O-])cc1 (stereo unspecified)	·	-5	-6	·	·
COc1cc(SC)ccc1C(=O)Nc1ccon1	10%	-1	-8	57%	7%
S=c1nc(Cc2ccccc2)[nH]c2ccccc12	6.3µM*	9	-7	2.8µM*	·
CCOC(=O)c1cnc(-n2[nH]c(C)cc2=O)[nH]c1=O	1%	-92*	-77*	16%	0%
O=C(CN1CCN(C(=O)C2COc3ccccc3O2)CC1)Nc1ccccc1 (stereo unspecified)	4%	0	3	-1%	-13%
CO/N=C(/C(=O)N[C@H]1C(=O)N2C(C(=O)O)=C(COC(C)=O)CSC12)c1csc(N)n1 (stereo partly specified)	-1%	·	·	-14%	·
CC(=O)Nc1ccc(S(=O)(=O)Nc2nnc(C(C)(C)C)s2)cc1	-12%	-4	5	-40%	16µM*
Cc1ccccc1C(=O)N/N=C/c1ccsc1C	-6%	13	7	17%	6%
O=C(N/N=C/c1ccccc1Cl)c1n[nH]c2c1CCCC2	?	·	1	2.8µM*	-15%
COc1cc(NC(=O)c2cccs2)c(OC)cc1NC(=O)Cc1ccccc1	-4%	-6	-81*	?	2%
O=C(N/N=C/C(Cl)=C/c1ccc([N+](=O)[O-])cc1)C(=O)Nc1ccc(C(=O)O)cc1	15%	-98*	-19	-3%	?
O=C(/C=C/c1ccco1)NC(=S)Nc1ccc(N2CCOCC2)c(Cl)c1	-19%	-1	0	1.8µM*	6%
S=c1[nH]nc(-c2cccnc2)n1/N=C/c1cccs1	-1%	1	-2	?	-11%
CNC(=O)c1ccc(S(=O)(=O)c2ccc(Cl)cc2)c(NC(C)=O)c1	1%	0	-1	17%	·
O=C(O)c1cc2cc(Cl)cc(Cl)c2oc1=O	-22%	-74*	?	-27%	-5%
S=c1[nH]c(-c2ccc(Cl)cc2)cs1	0%	7	-15	7.1µM*	3%
SMILES	VP16 counter	CtBP-E1A inh	Six1-Eya2 blk	RORgamma inh	PKM2 activator
CC(C)(C)c1ccc(/C=N/NC(=S)Nc2cccnc2)cc1	1.3µM*	·	·	0.18µM*	-1%
COc1ccc(/C=N/NC(=O)C2C(=O)NCC2c2ccccc2)c(OC)c1 (stereo unspecified)	-4%	5	4	22%	0%
CCOc1ccc(NC(=S)N(CCOC)C(C)c2ccco2)cc1 (stereo unspecified)	?	·	-6	8.9µM*	-3%
Cc1ccc(OCCCCn2ccnc2)c(Cl)c1	?	-6	-4	11µM*	5%
O=C(Cc1cccc2ccccc12)N/N=C/c1ccc2cccc(O)c2n1	?	23	-1	13µM*	0%
Cc1oc2cc3oc(=O)c(CCC(=O)NCc4ccccn4)c(C)c3cc2c1C	?	8	1	6.3µM*	0%
CCCCNC(=O)Nc1nnc(C(C)(C)C)s1	1%	12	6	6%	-1%
